This assay is described as follows: general mammalian cell viability loss – inhibitor set, cherry-pick, set 2, cytotoxicity control for miR-122 modulator project, dose response (AID 720697).

Potency and affinity values are given separately. Inconclusive results are not listed. Entries that show only a call come without a potency. A number with no mark means an inactive call. The source made the active and inactive calls.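 How the source made its calls: active means signal loss with fitted half-maximal concentration at or below twice the top valid tested dose in every test run; inconclusive means runs disagree, flat 30 to 70% signal loss, or poor fit; inactive means all runs flat, opposite direction, or potency beyond limit.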

On to `CCCNC(=O)C[C@H]1CC[C@@H]2[C@H](COc3ccc(NS(=O)(=O)c4ccccc4C)cc3C(=O)N2C)O1`, for which the molecule was called inactive.

For the molecule `Cc1nn(C)cc1NC(=O)C[C@@H]1CC[C@@H]2[C@H](COc3ccc(NC(=O)Nc4cccc(Cl)c4)cc3C(=O)N2C)O1`, the molecule was classed as inactive.

With `CC(C)C(=O)Nc1ccc2c(c1)C(=O)N(C)[C@@H]1CC[C@@H](CC(=O)N[C@H](C)c3ccccc3)O[C@@H]1CO2`, the result was inactive.

Turning to `CCC(=O)N1C[C@H]2[C@@H](c3ccccc31)[C@H](CO)N2Cc1cc(F)ccc1F`, the result was inactive.

As to `CN1C(=O)c2cc(NC(=O)c3cccc(F)c3)ccc2OC[C@@H]2O[C@H](CC(=O)O)CC[C@@H]21`, the molecule was classed as inactive.

As to `CN(C)C(=O)c1ccc(-c2ccc([C@H]3[C@@H](CO)N4CCCCN(C(=O)C5CCCC5)C[C@@H]34)cc2)cc1`, the molecule was classed as inactive.

Take `CCNC(=O)C[C@H]1CC[C@@H]2[C@H](COc3ccc(NC(=O)c4cccs4)cc3C(=O)N2C)O1`: the result was inactive.

For the molecule `CCCNC(=O)N1[C@@H]2CN(C(=O)c3ccccc3)c3ccccc3[C@@H]2[C@@H]1CO`, the outcome was inactive.

In the case of `C[C@H](CO)N1C[C@H](C)[C@H](CN(C)CC2CCCCC2)OCCCC[C@H](C)Oc2ccc(NC(=O)Nc3cccc4ccccc34)cc2C1=O`, the outcome was inactive.

As for `CCCNC(=O)N1C[C@@H]2[C@H](c3ccccc31)[C@@H](CO)N2C(=O)C1CCOCC1`, the result was inactive.

On to `CNC(=O)C[C@H]1CC[C@H]2[C@@H](COc3ccc(NC(=O)c4cccc(OC)c4)cc3C(=O)N2C)O1`, for which the call was inactive.

`Cc1cc(C(=O)N/N=C/c2cc(Br)ccc2OC(=O)c2ccccc2)n[nH]1`: the molecule was classed as inactive.

`COc1ccccc1-c1ccc2c(c1)O[C@@H](CN(C)S(=O)(=O)c1ccc(F)cc1)[C@@H](C)CN([C@@H](C)CO)S2(=O)=O`: the molecule was called inactive.

For `CCC(=O)N1[C@H](CO)[C@@H](c2ccccc2)[C@@H]1CN(CC)C(=O)c1cccc(F)c1`, the molecule was called inactive.

In the case of `C/C=C/c1ccc([C@@H]2[C@@H](CO)N[C@@H]2CN(C(=O)C2CCCC2)C(C)C)cc1`, the call was inactive.

For `COc1ccc(S(=O)(=O)Nc2cc(C)cc(C)n2)c2ccccc12`, the call was inactive.

For `CNC(=O)C[C@H]1CC[C@@H]2[C@H](COc3ccc(NC(=O)NC(C)C)cc3C(=O)N2C)O1`, the result was inactive.

Regarding `COc1ccc(S(=O)(=O)N(C)C[C@@H]2Oc3cc(-c4cccc(F)c4)ccc3S(=O)(=O)N([C@@H](C)CO)C[C@H]2C)cc1`, the molecule was called inactive.

Consider `C/C=C/c1ccc([C@@H]2[C@@H](CO)N(Cc3ccccn3)[C@H]2CNC(=O)CC)cc1`, for which the result was inactive.

In the case of `C/C=C/c1ccc([C@H]2[C@@H](CO)N(Cc3ccccn3)[C@H]2CNC(C)=O)cc1`, the call was inactive.

For the molecule `O=C(c1cccnc1)N1C[C@H]2[C@@H](c3ccccc31)[C@H](CO)N2C(=O)C1CCCC1`, the molecule was called inactive.

Take `Cc1cc(CN(C)C(=O)c2cc(COc3ccc4ncccc4c3)on2)on1`: the molecule was called inactive.

`Cc1cccc(NC(=O)C[C@H]2CC[C@H]3[C@@H](COc4ccc(NC(=O)NC(C)C)cc4C(=O)N3C)O2)c1`: the molecule was called inactive.

On to `CO[C@@H]1CN(C)C(=O)c2cc(NC(=O)Nc3cc(Cl)cc(Cl)c3)ccc2OC[C@H](C)NC[C@H]1C`, for which the result was inactive.

In the case of `N#Cc1ccc(C(=O)Nc2ccc(N3CCN(C(=O)c4ccco4)CC3)cc2)c(F)c1`, the activity change, negative = cytotoxicity is -30.3% [at 6 µM].

Regarding `COC(=O)C[C@@H]1CC[C@H]2[C@@H](COc3ccc(NC(=O)Nc4ccccc4C)cc3C(=O)N2C)O1`, the outcome was inactive.

For `CCN(C[C@@H]1[C@@H](c2ccccc2)[C@@H](CO)N1C(=O)COC)S(C)(=O)=O`, the outcome was inactive.

Take `C/C=C/c1ccc([C@@H]2[C@H](CO)N[C@H]2CN(CC(C)C)C(=O)c2ccccn2)cc1`: the call was inactive.

For the molecule `CN1C(=O)c2cc(NC(=O)Nc3ccccc3F)ccc2OC[C@@H]2O[C@@H](CC(=O)NCc3ccc(-c4ccccc4)cc3)CC[C@@H]21`, the call was inactive.

With `C[C@@H]1CN([C@H](C)CO)S(=O)(=O)c2ccc(C3=CCCCC3)cc2O[C@@H]1CN(C)C(=O)Nc1ccc2c(c1)OCO2`, the outcome was inactive.

For the molecule `CC(C)OCCCNC(=O)c1ccncc1`, the molecule was classed as inactive.

On to `C[C@@H]1CN([C@H](C)CO)S(=O)(=O)c2ccc(C#CC3(O)CCCC3)cc2O[C@@H]1CN(C)C(=O)c1cccnc1`, for which the result was inactive.

With `COc1ccc(N2CCc3c(C)nc4c(OC)cc(OC)cc4c32)c(OC)c1`, the outcome was inactive.

For `COc1ccc2[nH]c(=O)c(COC(=O)c3ccco3)cc2c1`, the molecule was called inactive.

The values above are taken from PubChem BioAssay AID720697 (Broad Institute, 2013).
